From the supplement of paper PMC11001985
Values without a mark were called inactive.

What follows are molecules tested against TTYH3 (lysine site: K340) (UniProt Q9C0H2) (assay: lysine labeling ratio R10:1 (500 µM / 50 µM probe), SILAC-ABPP in living cells; higher = lower intrinsic lysine reactivity toward the probe, active = 2 or less). Conditions: HeLa; probe concentrations 500 vs 50 µM.
Experimental: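 Living HeLa cells (SILAC light/heavy) in PBS at room temperature were labeled with 50 µM versus 500 µM of the lysine-reactive, reductant-cleavable probe OPA-S-S-alkyne (SILAC labeling time not stated). Probe-modified peptides were CuAAC-biotinylated, captured on neutravidin and eluted with DTT/IAA, then quantified by LC-MS/MS. R = median peptide ratio per lysine (500/50 µM), combined over 3 forward and 3 reverse SILAC replicates. Ratios are capped at 20; R < 2 = hyper-reactive.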

Chain of TTYH3 (lysine site: K340) (Q9C0H2 whole entry): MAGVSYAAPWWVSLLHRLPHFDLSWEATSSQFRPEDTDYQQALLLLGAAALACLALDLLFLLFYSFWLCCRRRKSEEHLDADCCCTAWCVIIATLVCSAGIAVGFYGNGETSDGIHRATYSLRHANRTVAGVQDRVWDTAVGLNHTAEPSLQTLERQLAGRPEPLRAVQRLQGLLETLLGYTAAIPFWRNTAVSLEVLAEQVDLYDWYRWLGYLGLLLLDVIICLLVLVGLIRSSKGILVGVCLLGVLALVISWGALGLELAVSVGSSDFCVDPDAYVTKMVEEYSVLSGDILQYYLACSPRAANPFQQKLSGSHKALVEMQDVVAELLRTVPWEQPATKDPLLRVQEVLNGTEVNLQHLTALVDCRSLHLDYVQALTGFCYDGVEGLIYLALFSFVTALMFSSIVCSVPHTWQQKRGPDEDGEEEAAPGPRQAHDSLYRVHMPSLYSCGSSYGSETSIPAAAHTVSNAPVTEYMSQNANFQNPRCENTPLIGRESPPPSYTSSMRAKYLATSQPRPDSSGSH

Compound	lysine labeling ratio R10:1
C#CCNC(=O)CCSSCCC(=O)NCCc1ccc(C=O)c(C=O)c1	2.27
